12-LOX inh – ALOX12 (human) lipoxygenase inhibition; P18054; purified 12hLO, xylenol orange hydroperoxide absorbance; Potency, µM (highest dose often 108 µM), inactives show at the top dose activity change, negative = inhibition, hits mostly inhibitors; 580,000 tested, 1.1% active; AID 1671190; also: % is scaled to controls: 0 for no effect and ±100 for the full control effect
Target sequence (P18054 whole entry, looked up): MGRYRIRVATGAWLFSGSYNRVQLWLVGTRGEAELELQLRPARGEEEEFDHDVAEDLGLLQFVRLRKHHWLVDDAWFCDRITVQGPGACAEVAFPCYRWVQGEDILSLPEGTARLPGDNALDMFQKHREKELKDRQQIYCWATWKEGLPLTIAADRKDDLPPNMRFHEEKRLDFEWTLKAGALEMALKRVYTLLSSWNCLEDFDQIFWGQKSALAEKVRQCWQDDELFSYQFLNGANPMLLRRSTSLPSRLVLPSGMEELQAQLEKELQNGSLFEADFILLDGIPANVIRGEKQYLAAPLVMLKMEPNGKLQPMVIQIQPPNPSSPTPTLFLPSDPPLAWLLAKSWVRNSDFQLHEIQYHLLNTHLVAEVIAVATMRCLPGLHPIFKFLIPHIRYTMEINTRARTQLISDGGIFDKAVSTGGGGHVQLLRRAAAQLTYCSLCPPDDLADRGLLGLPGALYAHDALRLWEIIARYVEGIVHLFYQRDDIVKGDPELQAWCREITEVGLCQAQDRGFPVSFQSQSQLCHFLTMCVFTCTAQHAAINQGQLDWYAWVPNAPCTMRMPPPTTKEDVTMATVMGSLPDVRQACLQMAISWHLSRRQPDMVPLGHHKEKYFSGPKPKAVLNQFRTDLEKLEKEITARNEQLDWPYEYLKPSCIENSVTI
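Hydroperoxide product was detected by ferrous iron/xylenol orange as the 573 to 405 nm absorbance ratio. Arachidonic acid at 40 uM (final) was turned over for 30 min at room temperature by 150 nM human 12hLO, pH 7.0 Hepes buffer, after 15 min compound preincubation.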
rTrxR1 inhibitor – blocks rat thioredoxin reductase 1. recombinant rTrxR1, NADPH fluorescence consumption, selenite substrate. Potency, µM (titrated, usually from 114 µM), without a hit: top-dose activity change, negative = inhibition, hits mostly inhibitors. 390,000 tested, 1% active. AID 588453; also: % is scaled to controls: 0 for no effect and ±100 for the full control effect; nearly all actives have a fitted effect of over 65% in size
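Rat TrxR1 (90 nM in the dispensed reagent) was pre-reduced with 400 uM NADPH for 5 min at room temperature, then incubated with compound for 15 min. After 400 uM selenite was added, NADPH fluorescence (Ex 340/Em 450 nm) was followed for 8 min.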
TrxR1 substrate – substrates of rat thioredoxin reductase 1. purified TrxR1 substrate turnover, NADPH consumption readout. Potency, µM (highest dose often 114 µM), for inactives: top-dose activity change, negative = substrate turnover. 390,000 tested, 0.01% active. O89049. AID 588456; also: % is scaled to controls: 0 for no effect and ±100 for the full control effect; nearly all actives have a fitted effect of over 50% in size
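Rat TrxR1, dispensed at 90 nM, was prereduced with 400 uM NADPH (final) for 5 min at ~22 deg C, then incubated with compound 15 min before 400 uM selenite. A first-read NADPH fluorescence drop versus no-compound background flagged substrates.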
Glioma ERSR ind – induces the endoplasmic reticulum stress response in human glioma cells; 420,000 tested, 0.02% active; U87-MG GRP78 promoter luciferase reporter, 16 h; Potency, µM, for the others: at the highest dose activation, hits mostly activators; AID 602332; also: series mostly up to about 76 µM; % of control where 0% means no effect; nearly all actives have a fitted effect of over 35% in size
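Stably transfected U87-MG human glioma cells carrying a GRP78-based luminescent sensor were seeded at 1000 cells/well, pin-dosed with compounds and incubated 16 h. Luciferase reagent was then added, and end-point luminescence was read after 10 min at room temperature.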
mIDH1 inhibitor – human IDH1 R132H inhibition | O75874 | IDH1-R132H enzyme, NADPH consumption, diaphorase/resazurin fluorescence | Potency, µM (doses to about 76.6 µM), for the others: at the top dose activity change, negative = inhibition, hits mostly inhibitors | 390,000 tested, 0.093% active | AID 602179; also: % is scaled to controls: 0 for no effect and ±100 for the full control effect; nearly all actives have a fitted effect of over 65% in size
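IDH1-R132H (0.5 ug/mL dispensed) in pH 7.5 Tris buffer was preincubated 30 min with compound, then given a substrate mix of 0.016 mM NADPH and 2 mM alpha-KG for 80 min at room temperature; remaining NADPH was read by diaphorase/resazurin fluorescence.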
Apoferritin bind – binds horse apoferritin like a general anesthetic. AID 485281. 350,000 tested, 0.074% active. P02791. Potency, µM (series often up to 77.5 µM), for inactives: at the highest dose activity change, negative = displacement, usual class: inhibitors. apoferritin/1-aminoanthracene competitive binding, fluorescence; also: % is scaled to controls: 0 for no effect and ±100 for the full control effect; nearly all actives have a fitted effect of over 20% in size
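Apoferritin-based anesthetic binding model; compound displacement of fluorescent 1-AMA measured as endpoint fluorescence after 10 minutes at room temperature, scaled to free-ligand and complex controls.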
The depositor's hits bear a star; ? = inconclusive; . = no result given; ! = not active in a repeat; [ ] = dose if it differs, or a comment. Sampled rows, rich in hits. Any-hit rate of the full collection: about 1.7%. Calls follow the shape of the dose curve; as a rule, active = well fitted curve in the direction sought with a large enough effect; inconclusive = small, poorly fitted or top-dose-only effect, or another doubt; inactive = no such curve, though single readings can be large; an effect the other way counts as inactive or inconclusive. Potency is read from the fitted curve at half-maximal effect.

SMILES | 12-LOX inh | rTrxR1 inhibitor | TrxR1 substrate | Glioma ERSR ind | mIDH1 inhibitor | Apoferritin bind
CN(C)CCNC(=O)/C(=C/c1ccc(-c2ccc(Cl)cc2)o1)NC(=O)c1ccccc1 | ? | -11% | -5% | -7% | 3% | -10%
S=C(NCCCCN(Cc1ccc(Cl)cc1)c1ccc(Br)cn1)NCCCc1cnc[nH]1 | 35µM* | 12% | -4% | -7% | . | .
Cc1ccc(C(=O)N2CCN3C(=O)c4ccccc4C23c2ccc(Cl)cc2)cc1 (centres undefined) | 35% | 12%[57.1 µM] | -8%[57.1 µM] | 0% | 1% | ?
CCOc1ccc2cc(-c3ccc(OC)cc3)c(=O)oc2c1 | 2% | . | . | . | . | .
Cc1ccc(-n2nnnc2CCl)cc1 | ? | 14µM* | 9%[57.1 µM] | -15% | 1% | -4%
O=C1C=CC(=O)N1c1ccc2ccccc2c1 | 40µM* | -85%[57.1 µM] | 14%[57.1 µM] | -1% | 10% | .
CCN1CCc2c(sc(NC(=O)Nc3cccc(Cl)c3)c2C(N)=O)C1 | -20% | . | . | . | . | .
CC1(C)CC(=O)C2=C(C1)NC(=S)C(C#N)C21CCCCC1 (centres undefined) | 7.9µM* | ? | -4% | -1% | 13% | -2%
Cc1cc(C)nc(NC(=O)Nc2cccc(Cl)c2)n1 | -11% | . | . | . | . | .
CCOC(=O)c1c(COc2ccc(C)nc2[N+](=O)[O-])nc2ccccc2c1C | 2% | . | . | . | . | .
CCCCn1nc(C2CCOCC2)nc1CCC(=O)N(C)C | 17% | . | . | . | . | .
Cc1cccc(NC(=O)CN2C(=O)N/C(=C\c3cccn3-c3cccc(C(=O)O)c3)C2=O)c1 | 45µM* | -20%[57.1 µM] | -12%[57.1 µM] | -2% | -1% | -11%
COc1ccc(-c2ccc(C(=O)C3CC3)cc2)cc1 | -2% | 7% | -2% | 11% | -8% | -7%
O=C(CCl)N1CCN2C(=O)c3ccccc3C12c1ccc(Cl)cc1 (centres undefined) | 0% | 5µM* | 11%[57.1 µM] | -17% | -26% | -7%
Cn1nc(-c2ccc(OCC(=O)NC(C)(C)C)cc2)c2ccccc2c1=O | 8% | . | . | . | . | .
O=C(COc1cccc(-n2cnnn2)c1)N1CCN(S(=O)(=O)c2cccc(F)c2)CC1 | -23% | . | . | . | . | .
CNc1c(NC(=O)Nc2ccc(F)cc2)c(=O)oc2ccccc12 | 10µM* | . | . | . | . | .
COc1ccc(C=NNC(=S)NC23CC4CC(CC(C4)C2)C3)cc1OC | 45µM* | -6%[11.4 µM] | 3%[57.1 µM] | 8% | 2% | .
Cc1cccc(-n2c(-c3csc(C)c3)n[nH]c2=S)c1 | ? | -12% | 6% | -2% | -4% | -9%
CC1(C)Cc2c(sc(NC(=S)NC(=O)c3ccccc3)c2C(=O)O)CO1 | 28µM* | -5% | -1% | -3% | 13% | -7%
CN(C)c1ccc(C(=C2C=CC(=[N+](C)C)C=C2)c2ccccc2)cc1 | 0.32µM* | . | . | -12% | . | -6%
O=C(O)CCNC(=O)C(F)(F)C(F)(F)C(F)(F)C(F)(F)C(F)(F)C(F)(F)F | 11µM* | . | . | . | . | .
O=C(CS(=O)(=O)c1ccccc1)c1cc2cc(F)ccc2oc1=O | . | 7% | 3% | ? | 18% | -5%
CC(C)OCC(O)Cn1c(N2CCCCC2)nc2c1c(=O)[nH]c(=O)n2C (centres undefined) | 1% | . | . | . | . | .
O=C(/C=C/c1cccc(O)c1)c1cccnc1 | -10% | ? | -5% | 9% | 2% | -5%
SMILES | 12-LOX inh | rTrxR1 inhibitor | TrxR1 substrate | Glioma ERSR ind | mIDH1 inhibitor | Apoferritin bind
C/C=C1\COC(C(=O)NCCN2CCCC2)(C(F)(F)F)C=C1C=C1CCCCC1 (centres undefined) | ? | 7% | -2% | -7% | -9% | ?
CC(C)(C)NC(=O)COC(=O)c1ccc2ccccc2n1 | -26% | . | . | . | . | .
CCc1ccc(S(=O)(=O)/N=C2\C=C(NS(=O)(=O)c3ccccc3)C(=O)c3ccccc32)cc1 | ? | ? | -14% | 11% | 16% | -3%
Cc1sc2ncnc(SCC(=O)N3c4ccccc4Sc4ccc(Cl)cc43)c2c1C | -16% | 12% | 10% | -2% | -4% | -4%
C/C(=N/NC(N)=S)c1ccc(Br)s1 | 25µM* | -19% | -2% | -4% | 1% | -23%
O=C1NC2(CCN(Cc3ccncc3)CC2)COc2ccccc21 | 47%[176 µM] | . | . | . | . | .
Cc1ccc(C)c(NC(=O)CCN2C(=O)c3ccccc3Sc3ncccc32)c1 | -15% | 50µM* | 5% | -2% | -4% | -3%
Cc1sc2nc[nH]c(=S)c2c1-c1ccccc1 | 32µM* | ? | 7%[57.1 µM] | -6% | 8% | ?
COc1ccc(N=N/C(=C\O)C(=O)c2cccs2)cc1 | 35µM* | 3%[57.1 µM] | -4%[57.1 µM] | 4% | 2% | ?
O=C(N[C@@H](Cc1cccnc1)C(=O)N1CCC[C@H]1C(=O)NCCc1ccccc1Cl)c1ccc(Cl)c(Cl)c1 | -14% | . | . | . | . | .
O/N=C(/CBr)c1ccc2ccccc2c1 | . | 25µM* | 11%[0.0914 µM] | -1% | . | .
Cc1ccc(Cc2c(-c3ccc(C#N)cc3)nc3ccc(Br)cn23)cc1 | 20µM* | . | . | -1% | 11% | .
CCOc1cc(/C=C2\C(=O)ON=C2c2ccccc2)cc(Br)c1O | 22µM* | 14µM* | -3% | -4% | -15% | -4%
CC(C)c1cccc(OCC(=O)N2CCCC2)c1 | 0% | . | . | . | . | .
CC(=O)NC1(C)CCCN(Cc2cccc(Nc3ccccc3)c2)C1 (centres undefined) | -21%[176 µM] | . | . | . | . | .
COc1ccc(Cc2c(-c3ccc(C)cc3)nc3ccc(Cl)cn23)c(C)c1 | 40µM* | . | . | 3% | . | .
CCc1nnc(NS(=O)(=O)c2ccc(NC(=O)c3cccc(Cl)c3)cc2)s1 | -3% | 2% | -1% | 0% | -9% | -3%
C(=C\n1nnc2ccccc21)/c1ccc[nH]1 | -13% | 13µM* | 2% | 1% | 14% | .
O=C(CS(=O)(=O)c1ccccc1)c1ccc2c(c1)OCCO2 | 1% | ? | 7% | -6% | 1% | -1%
CCOc1ccc(CCNC(=O)c2cc(=O)[nH]c3ccc(S(=O)(=O)N4CCCCC4)cc23)cc1OCC | -13% | 22%[57.1 µM] | 2%[57.1 µM] | -1% | 8% | 14%
COc1cc(/C=C2\SC(=Nc3ccccc3)N(CCc3c[nH]c4ccccc34)C2=O)ccc1OC(C)C(=O)O (centres undefined) | ? | -24% | -18% | -4% | ? | -6%
C=CCSC1=C(C#N)C(c2ccccc2Cl)CC(=O)N1 (centres undefined) | ? | 2% | 2% | -2% | 1% | -2%
CC(=O)Nc1ccc(-c2csc(NC(C)C)n2)c(F)c1 | -49% | . | . | . | . | .
CC1CCCCC12NC(=S)N(c1ccccc1)N2 (centres undefined) | 5µM* | -6%[57.1 µM] | -6% | -4% | 2% | -3%
C/C(=N\NC(=S)Nc1ccc(C)c(C)c1)c1ccc(N2CCOCC2)cc1 | 35µM* | 21% | 4% | -5% | 17% | 6%
CC(=O)C(Sc1nc(N(C)C)nc(N(C)C)n1)C(=O)Nc1ccccc1 (centres undefined) | 5% | 19%[57.1 µM] | -1% | 0% | 8% | -12%

Source: PubChem BioAssay
